{
  "source": "ChEMBL document CHEMBL3988442",
  "about": "“University of Dundee, Small-Polar-MMV Screening Library” (2021)",
  "note": "Among all 38,000 compounds or so, about 1,200 (3.2%) showed an effect of 50% or more. The median lay at about -58%. The sample holds strong results, similar compounds and a random draw of the others, so the mix is not that of the screen.",
  "data": [
    {"system": "Plasmodium falciparum", "assay": "Calibr Malaria Delayed Death Assay SOP", "format": "functional, organism-based", "parameters": "scale not given: in the data most compounds retested in dose-response had high values", "conditions": "concentration 4.99e-06 (unit not given; other assays of the set use mol/L)", "units": {"Percent Effect": "%"}, "values": [
      {"smiles": "CC(NC(=O)NCc1cscn1)c1ccc(N2CCOCC2)cc1", "note": "(stereo unspecified)", "Percent Effect": -60.07},
      {"smiles": "Clc1ccc(CN2CCC(C3CCN(Cc4cccnc4)CC3)C2)cc1", "note": "(stereo unspecified)", "Percent Effect": 62.84},
      {"smiles": "Fc1ccccc1OC1CCN(CCn2cc3ccccc3n2)CC1", "Percent Effect": -71.75},
      {"smiles": "Cc1ncc(CNCCO)c2cc(C(=O)c3ccc(Br)cc3)oc12.Cl", "Percent Effect": 88.87},
      {"smiles": "Cc1cc(C)n(C2CN(CC(=O)N(C)Cc3ccco3)C2)n1", "Percent Effect": -70.44},
      {"smiles": "COc1ccc(-c2ccccc2CCN)c(OC)c1OC", "Percent Effect": 81.6},
      {"smiles": "CN(Cc1cccnc1)c1nccc(N2CCN[C@H]3CS(=O)(=O)C[C@H]32)n1", "Percent Effect": -59},
      {"smiles": "COc1ccc(OC)c(-n2cnnc2CCN)c1", "Percent Effect": -39.19},
      {"smiles": "Cc1cc(C)n(C2CN(CC(=O)N(C)Cc3cnn(C)c3)C2)n1", "Percent Effect": -103.6},
      {"smiles": "CCN1CCN(c2ccc(F)cc2C(C)NCc2ccnn2C)CC1", "note": "(stereo unspecified)", "Percent Effect": 75.25},
      {"smiles": "O=C(O)c1ccc(CNC(=O)C2CCN(C(=O)C3CCC3)CC2)s1", "Percent Effect": -58.95},
      {"smiles": "O=C(O)CCNC(=O)C1(c2cccc(Br)c2)CCOCC1", "Percent Effect": -140.1},
      {"smiles": "Nc1nnc(SCc2cc(=O)n3c4c(sc3n2)CCCC4)[nH]1", "Percent Effect": -122.1},
      {"smiles": "Cc1ncc(CN2CCOCC2)c2cc(C(=O)c3ccc(Br)cc3)oc12.Cl", "Percent Effect": -6.646},
      {"smiles": "CC(C)c1nn(C)c(Cl)c1CNCC(O)c1cccc(F)c1.Cl", "note": "(stereo unspecified)", "Percent Effect": 81.83},
      {"smiles": "CN1CCN(S(=O)(=O)c2cccc(F)c2)c2cnccc21", "Percent Effect": 11.1},
      {"smiles": "COc1cccc(CNC(=O)c2cc(C)nc(N3CCCC3)n2)c1", "Percent Effect": -64.99},
      {"smiles": "O=C(O)C(F)(F)F.O=C(c1cccnc1)N1CCC2(CC1)CC(Oc1ccccc1)CO2", "note": "(stereo unspecified)", "Percent Effect": -74.94},
      {"smiles": "NC(=O)CN1CCC(OCc2ccc(Cl)c(Cl)c2)CC1", "Percent Effect": 33.26},
      {"smiles": "Cc1cc(CNC(=O)NCc2cccs2)no1", "Percent Effect": -38.54},
      {"smiles": "Cc1cccc(CN(Cc2ccccc2)Cc2nccs2)n1", "Percent Effect": -42.32},
      {"smiles": "c1ccc2c(c1)cnn2CCCNC1CCOC2(CCOCC2)C1", "note": "(stereo unspecified)", "Percent Effect": 68.4},
      {"smiles": "Cc1ccc(-c2cn3c(n2)CO[C@@H](CNCc2nccn2C)C3)cc1", "Percent Effect": 87.31},
      {"smiles": "COc1c(CNCc2cccc(Cn3cccn3)c2)c(C)nn1C", "Percent Effect": 6.408},
      {"smiles": "Cc1ccc(-c2cn3c(n2)CO[C@@H](CNCc2cnn(C)c2)C3)cc1", "Percent Effect": -51.89},
      {"smiles": "O=C1CCCCN1CCC(=O)N1CCCCC1c1ccc(F)cc1", "note": "(stereo unspecified)", "Percent Effect": -57.96},
      {"smiles": "NC(=O)c1ccc(CN2CCC(N3CCCCC3)CC2)cc1", "Percent Effect": -16.53},
      {"smiles": "CN(C)c1cc(C(=O)NCCc2n[nH]c(=O)[nH]2)ccn1", "Percent Effect": -61.85},
      {"smiles": "CCOCCCn1c(NC(=O)c2cc(C)no2)nc2ccccc21", "Percent Effect": -48.09},
      {"smiles": "Cc1cc(S(=O)(=O)N2CCCN3CCCC3C2)ccc1F", "note": "(stereo unspecified)", "Percent Effect": 67.89},
      {"smiles": "CC(c1cc(F)ccc1F)N1CCN(Cc2nccn2C)CC1", "note": "(stereo unspecified)", "Percent Effect": -48.8},
      {"smiles": "Cc1nn(Cn2ccc(C(=O)N3CCOCC3)n2)c(C)c1Cl", "Percent Effect": -94.44},
      {"smiles": "O=C(O)C(F)(F)F.O=C(O)C(F)(F)F.c1cc(CN2CCC3(CC2)COC(COCC2CC2)C3)ccn1", "note": "(stereo unspecified)", "Percent Effect": -17.94},
      {"smiles": "O=S(=O)(c1ccc(-c2cnco2)cc1)N1CCCC(O)(CO)CC1", "note": "(stereo unspecified)", "Percent Effect": -42.75},
      {"smiles": "O=C(C1CCCO1)N1CCC2(CC1)COCCN2CC1CC1", "note": "(stereo unspecified)", "Percent Effect": -162.7},
      {"smiles": "Cc1ccc(CN(C)CC2(O)CCCN(C)C2)o1", "note": "(stereo unspecified)", "Percent Effect": 53.08},
      {"smiles": "CCOc1ccc2[nH]c3c(N(C)CC4OCCO4)ncnc3c2c1", "Percent Effect": -160.2},
      {"smiles": "CC1CCCN(C(=O)CNC(=O)c2ccoc2)C1", "note": "(stereo unspecified)", "Percent Effect": -96.13},
      {"smiles": "Cc1cnc(NC(=O)CSC2CCc3ccccc3NC2=O)s1", "note": "(stereo unspecified)", "Percent Effect": -9.765},
      {"smiles": "Cc1[nH]ncc1C(C)NCc1ccc(F)cc1", "note": "(stereo unspecified)", "Percent Effect": -52.77},
      {"smiles": "O=S(=O)(NC[C@H]1C[C@@H]2CCN1C[C@@H]2CN1CCOCC1)c1ccccc1", "Percent Effect": -72.09},
      {"smiles": "CCc1ncc2c(n1)CN(Cc1nnc(CC)o1)CC2", "Percent Effect": -50.82},
      {"smiles": "CC(=O)N1CCCC2(C1)CN(C(=O)Cc1ccccc1)CCO2", "note": "(stereo unspecified)", "Percent Effect": -122.2},
      {"smiles": "CCn1cc(CN2CCCN(C(=O)CCN3CCCC3=O)CC2)cn1", "Percent Effect": -110.7},
      {"smiles": "Cc1cccc(N2Cc3nc(N4CCC(C)CC4)ncc3C2=O)c1", "Percent Effect": -105.8},
      {"smiles": "CCSc1ncc(-c2cc(C3CC3)nc(N)c2C#N)cn1", "Percent Effect": 1.431},
      {"smiles": "COc1ccc(CCN)cc1-c1ccc(C(N)=O)cc1", "Percent Effect": 6.686},
      {"smiles": "Cc1cccc(CN2CC3(CCN(Cc4ccco4)CC3)OCC2=O)n1.O=C(O)C(F)(F)F.O=C(O)C(F)(F)F", "Percent Effect": -46.8},
      {"smiles": "Cc1nc(CNC(=O)NC2CCN(c3ncccn3)CC2)cs1", "Percent Effect": -218.9},
      {"smiles": "Cc1ccc(S(=O)(=O)Nc2ccc(-n3ccnc3C)nc2)cc1N(C)C", "Percent Effect": -25.67},
      {"smiles": "Cc1nn(C)c(C)c1CC(=O)N1CCCC1Cn1cccn1", "note": "(stereo unspecified)", "Percent Effect": -102.7}
    ]}
  ]
}
